The values below come from PubChem BioAssay (NCI).

The structures appear in SMILES notation. About 79,000 compounds went through this panel and 15% of them were active in at least one assay; those are over-represented in the sample as a whole. Unmarked numbers belong to inactive results. Active and inactive are the calls of the source. No stated cut-off is given here; in the data, active means growth inhibition above about 70%; inactive means the rest.

The nature of test [1]: NCI Yeast Anticancer Drug Screen. Data for the rad50 strain (AID 155).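 Further: 0% = growth of vehicle-only cultures of the same strain.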 The settings on record: S. cerevisiae rad50 strain growth inhibition; at 50.0 µM; hits give high values. An outline of the steps:
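A DNA repair-deficient yeast mutant serves as the test organism; compound-induced growth inhibition is calculated against vehicle-treated cells.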

Test [2] is described as follows: NCI Yeast Anticancer Drug Screen. Data for the mec2-1 strain (AID 157). The settings on record: S. cerevisiae mec2-1 strain, at 50.0 µM, hits give high values. In a few lines:
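Cells of the genetically defined mec2-1 yeast strain are incubated with test compound. Inhibition of growth is calculated against vehicle-treated controls.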

Test [3] is described as follows: NCI Yeast Anticancer Drug Screen. Data for the sgs1 mgt1 strain (AID 161).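 Further: 0% = growth of cultures given vehicle only.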 The note with it: S. cerevisiae sgs1 mgt1 strain, at 50.0 µM, hits give high values. In a few lines: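 Mutant yeast exposed to compound; growth scored against vehicle-only wells.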
Test [4] in a line: NCI Yeast Anticancer Drug Screen. Data for the cln2 rad14 strain (AID 165).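 Further: 0% = growth equal to vehicle treated cultures.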 The note with it: S. cerevisiae cln2 rad14 strain, at 50.0 µM, hits give high values. An outline of the steps: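 The screen exposed genetically defined yeast (cln2 rad14) to test compounds and scored growth inhibition relative to vehicle-treated controls.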
The nature of test [5]: NCI Yeast Anticancer Drug Screen. Data for the bub3 strain (AID 167). The note with it: S. cerevisiae bub3 mutant strain, at 50.0 µM, hits give high values. An outline of the steps:
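Inhibition values come from growth of compound-treated mutant yeast normalised to vehicle-treated controls.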

Test [6] can be described thus: NCI Yeast Anticancer Drug Screen. Data for the mlh1 rad18 strain (AID 175). The note with it: S. cerevisiae mlh1 rad18 strain growth inhibition; at 50.0 µM; hits give high values. An outline of the steps: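 Compound-treated yeast growth, normalised to vehicle controls. Strain bears defined DNA repair mutations.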

As for `c1cncc([O][Ge]([O]c2cccnc2)([O]c2cccnc2)[O]c2cccnc2)c1`, the growth inhibition was 8.6% in test [1]; 15.8% in test [2]; 31% in test [3]; 24.1% in test [4]; 3% in test [5]; 35.8% in test [6].

In the case of `CCOC(=O)c1cnc2cc3c(cc2c1Nc1cccc(C(F)(F)F)c1)OCO3`, the growth inhibition in test [1] is 5.95%; in test [2], -8.85%; in test [3], -9.5%; in test [4], -6.45%; in test [5] it was -2.75%; in test [6] it was -11.6%.

Take `O=C(O)c1cccc(Cl)c1-c1c(Cl)cccc1C(=O)O`: the growth inhibition in test [1] is 4.65%; in test [2], -0.95%; in test [3] it was 17.8%; in test [4], 11.8%; in test [5], 17.3%; in test [6], -8.45%.

As for `CCCCCCCCCCCCCCCCS(=O)(=O)N/N=C(\c1ccc(C(C)C)cc1)N1CCOCC1`, the growth inhibition in test [1] is 1.3%; in test [2], -18.4%; in test [3], 12.7%; in test [4], 9.3%; in test [5], -1.5%; in test [6], 5.75%.

As for `C/C(O)=C(\N=Nc1ccccc1)C(N)=O`, the growth inhibition is -9.45% in test [1]; 7.95% in test [2]; 5.9% in test [3]; -28.9% in test [4]; -0.8% in test [5]; -3.45% in test [6].

Consider `Cc1nc2c(SCc3ccccc3)ncnc2o1`, for which the growth inhibition in test [1] is 16.1%; in test [2], -9.5%; in test [3], 14.9%; in test [4], 22.8%; in test [5], 35.4%; in test [6], 19.5%.

Turning to `NNS(=O)(=O)c1cccc(S(=O)(=O)NN)c1`, the growth inhibition in test [1] was -13.9%; in test [2] it was 12.3%; in test [3] it was -3.2%; in test [4], -4.25%; in test [5] it was 5.35%; in test [6] it was 5.3%.

In the case of `Cn1cc(C(=O)c2ccccc2)c2ccccc2c1=O`, the growth inhibition is 41.5% in test [1]; -4.4% in test [2]; 23.8% in test [3]; 8.25% in test [4]; 31.9% in test [5]; 16.4% in test [6].

On to `CC1c2c(cc(=O)n(C)c2O)C(=O)N1Cc1ccccc1` (stereo not given), for which the growth inhibition is 2% in test [1]; 5.75% in test [2]; 8.7% in test [3]; -2.6% in test [4]; 2.45% in test [5]; -9.4% in test [6].

As for `CN(C(=O)CCC(=O)O)c1ccccc1C(=O)O`, the growth inhibition is 0.2% in test [1]; -2.35% in test [2]; 11% in test [3]; -5.75% in test [4]; 0.85% in test [5]; -15.9% in test [6].

For the compound `CC(=O)c1nc2ccccc2n1CC(=O)c1ccc([N+](=O)[O-])cc1`, the growth inhibition is -0.65% in test [1]; 8.7% in test [2]; 6.2% in test [3]; -8% in test [4]; 3.45% in test [5]; -8.1% in test [6].

On to `COc1ccc([C@@]23Oc4cc(OC)cc(OC)c4[C@]2(O)[C@H](O)[C@H](C(=O)N(C)C)[C@H]3c2ccccc2)cc1`, for which the growth inhibition in test [1] is 91.8% (active); in test [2], 93.5% (active); in test [3], 92.8% (active); in test [4], 91.5% (active); in test [5] it was 91.3% (active); in test [6], 91.1% (active).

Regarding `Oc1c(Br)cc(Br)cc1/C=C/NC(=S)NC1CC2CC1C1C=CCC21` (stereo not given), the growth inhibition in test [1] was 28.2%; in test [2], 32.1%; in test [3], 10.6%; in test [4] it was -6.15%; in test [5], 5.15%; in test [6], 55.9%.

As for `CSc1nc(NC2OCC(OC(C)=O)C(OC(C)=O)C2OC(C)=O)c(N=CC=Nc2c(NC3OCC(OC(C)=O)C(OC(C)=O)C3OC(C)=O)nc(SC)[nH]c2=O)c(=O)[nH]1` (stereo not given), the growth inhibition in test [1] is 11.8%; in test [2], -7.9%; in test [3], -0.35%; in test [4], 7.15%; in test [5], -1.65%; in test [6], 8.25%.

For the compound `CC1OC(c2cccc([N+](=O)[O-])c2)OCC1(C)C` (stereo not given), the growth inhibition in test [1] is -14.7%; in test [2] it was -19.4%; in test [3] it was -4.9%; in test [4], -32.6%; in test [5] it was 15.1%; in test [6] it was -16.6%.

`COc1ccc(C(O)c2ccccn2)cc1` (stereo not given): the growth inhibition was -13.1% in test [1]; -35.9% in test [2]; -24% in test [3]; -34.8% in test [4]; -62.7% in test [5]; -18.7% in test [6].

In the case of `C/C(=C\CNc1ncnc2c1ncn2CCC(=O)OC(C)(C)C)CO`, the growth inhibition in test [1] is -12.3%; in test [2], -8.7%; in test [3], -49.1%; in test [4] it was 13.1%; in test [5], 5.6%; in test [6], -17.6%.

For the compound `CCOC(=O)NC(=O)c1cn(C2OC(COC(=O)CCCCCCCCC(=O)OCC3OC(n4cc(C(=O)NC(=O)OCC)c(=O)[nH]c4=O)C4OC(C)(C)OC34)C3OC(C)(C)OC32)c(=O)[nH]c1=O` (stereo not given), the growth inhibition was -42.9% in test [1]; -39.5% in test [2]; -27.9% in test [3]; 10.9% in test [4]; -16.1% in test [5]; -24.9% in test [6].

For `O=C(O)C1C2C3CCC(C3)C12` (stereo not given), the growth inhibition in test [1] was 2.7%; in test [2], 16.4%; in test [3], 8.2%; in test [4] it was 34.6%; in test [5], -4.9%; in test [6] it was 1.95%.

With `Cc1ccc(NC(=S)Nc2ccccc2C)nc1`, the growth inhibition in test [1] is 5.95%; in test [2], 9.35%; in test [3] it was 27.9%; in test [4] it was 13.1%; in test [5], 2.6%; in test [6], 18.9%.
